Results: PubChem BioAssay
Calls of active or inactive are those of the source. Unless noted, the rule behind the calls is not given here.

Assays:
[1] = test system: Wnt5a (protein binding on small-molecule microarray); experiment: Wnt5a binders on small-molecule microarray, primary screen, biophysical, 635/667 nm fluorescence (AID 1142); conditions: 635 nm fluorescence, higher = more signal;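 note: fluorescence read at 667 nm with signal to noise per printed feature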
[2] = cell viability in Huh7 cells, primary screen, cytotoxicity control for HCV replication inhibitor project, CellTiter-Glo luminescence, basal, 48 h (AID 1143); conditions: Huh7 HCV replicon, higher = more signal, called active from +8 up or from −8 down;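 note: Huh7 hepatoma cells carrying a hepatitis C replication reporter with no stimulus; test concentration not given here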
[3] = P. aeruginosa biofilm formation inhibitors, primary screen, PAO1 strain, BacTiter-Glo luminescence, LB-PBS (AID 1144); conditions: 12 h, higher = more signal
[4] = CREB reporter modulators without forskolin, primary screen, cell-based, PC12, CRE-LacZ reporter, unstimulated (AID 1145); conditions: no forskolin, luminescence, 4.5 h, higher = more signal, called active from +8 up or from −8 down
[5] = CREB reporter modulators under forskolin, primary screen, cell-based, PC12, CRE-LacZ reporter, forskolin-stimulated (AID 1146); conditions: luminescence, 4.5 h, higher = more signal, called active from +8 up or from −8 down;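 note: PC12 cells with 6xCRE LacZ reporter stimulated by forskolin 10 µM; beta-galactosidase reporter signal reflecting CREB driven transcription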
[6] = biological target: Streptavidin (Streptomyces avidinii) (UniProt P22629); experiment: streptavidin binders on small-molecule microarray, primary screen, artefact control for SMM compound annotation, biophysical, 635/667 nm fluorescence (AID 1147); conditions: streptavidin binding, higher = more signal;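 note: signal reflects streptavidin binding to arrayed compounds as a control protein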
Chain of Streptavidin (Streptomyces avidinii) (P22629 whole entry, looked up): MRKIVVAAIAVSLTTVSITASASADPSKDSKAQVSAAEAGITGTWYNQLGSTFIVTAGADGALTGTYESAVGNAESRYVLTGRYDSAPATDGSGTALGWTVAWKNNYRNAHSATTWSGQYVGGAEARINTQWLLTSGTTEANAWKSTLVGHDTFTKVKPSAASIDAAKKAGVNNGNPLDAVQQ

[7] = small-molecule binders of probe aInhba, primary screen, biochemical, small-molecule microarray, 635/667 nm fluorescence (AID 1148); conditions: higher = more signal;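 note: score merges 667nm spot fluorescence with signal-to-noise for antibody binding to printed compounds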
Torsin-1A (Homo sapiens) [8] = biological target: Torsin-1A (Homo sapiens) (UniProt O14656); experiment: torsin A binders from cell lysate, primary screen, small-molecule microarray, wild-type, 635/667 nm (AID 1149); conditions: COS7 hTOR1A-WT lysate, 635 nm fluorescence, higher = more signal
Chain of Torsin-1A (Homo sapiens) (O14656 whole entry, looked up): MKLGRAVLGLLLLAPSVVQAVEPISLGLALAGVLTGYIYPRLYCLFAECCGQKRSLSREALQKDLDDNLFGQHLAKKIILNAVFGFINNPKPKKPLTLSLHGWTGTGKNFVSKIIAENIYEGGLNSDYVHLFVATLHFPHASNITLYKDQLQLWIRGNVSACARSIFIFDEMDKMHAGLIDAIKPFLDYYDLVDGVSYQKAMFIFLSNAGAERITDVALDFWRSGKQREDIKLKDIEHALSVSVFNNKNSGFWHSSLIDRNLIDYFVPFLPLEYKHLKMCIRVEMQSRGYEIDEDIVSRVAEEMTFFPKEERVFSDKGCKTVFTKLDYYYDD

Torsin-1A (Homo sapiens) [9] = biological target: Torsin-1A (Homo sapiens) (UniProt O14656); experiment: small-molecule binders of mutant TOR1A in lysate, primary screen, cell lysate, small-molecule microarray, COS7 lysate, 635/667 nm fluorescence (AID 1150); conditions: COS7 hTOR1A mutant lysate, 635 nm fluorescence, higher = more signal;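 note: score pools 667 nm emission and signal to noise measuring lysate protein binding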
[10] = test system: Sonic hedgehog protein (Shh); experiment: small-molecule binders of Shh protein, primary screen, biochemical, small-molecule microarray, 635/667 nm fluorescence (AID 1151); conditions: small-molecule microarray binding, 635 nm fluorescence; higher = more signal;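 note: Shh protein binding to compounds spotted on small-molecule microarray slides; score combines spot fluorescence intensity with signal-to-noise across triplicate slides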
[11] = E. coli DRC41 culture turbidity changes, primary screen, E. coli filamentation inducer project, strain DRC41, OD650, 48 h (AID 1152);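 note: E. coli MC1000 strain DRC41 lacking acrAB efflux pump and sulA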; conditions: E. coli DRC41 (acrAB sulA), higher = more signal, called active from +8 up or from −8 down
[12] = small-molecule binders of probe aLefty1, primary screen, biochemical, small-molecule microarray, 635/667 nm fluorescence (AID 1153); conditions: higher = more signal;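 note: score merges spot fluorescence with signal-to-noise ratio from the scanned slide images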
[13] = PSAC antagonists in infected red cells, primary screen, cell-based, P. falciparum Indochina, OD700, 1 h (AID 1154); conditions: P. falciparum Indochina infected RBC osmotic lysis, higher = more signal, called active from +8 up or from −8 down
[14] = PSAC antagonists in infected red cells, primary screen, cell-based, P. falciparum Indochina, OD700, 2 h (AID 1155);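 note: lysis reports solute entry through the parasite surface anion channel PSAC; channel blockers reduce lysis of infected cells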; conditions: P. falciparum Indochina infected erythrocytes, osmotic lysis OD700; higher = more signal, called active from +8 up or from −8 down
[15] = osmotic lysis modulators in infected erythrocytes, primary screen, PSAC antagonist project, cell-based, P. falciparum Indochina, OD700, 3 h (AID 1156); conditions: higher = more signal, called active from +8 up or from −8 down
[16] = PSAC antagonists in infected red cells, primary screen, cell-based, P. falciparum Indochina, OD700, 18 h (AID 1157); conditions: P. falciparum Indochina infected erythrocytes, osmotic lysis OD700, 18 h; higher = more signal, called active from +8 up or from −8 down
[17] = modulators of S6 phosphorylation in cells, primary screen, cell-based, A549, cytoblot, luminescence, serum-stimulated (AID 1158); conditions: A549 phospho-S6 cytoblot, 5 h, higher = more signal;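 note: serum-stimulated A549 lung adenocarcinoma cells; signal is phosphorylated S6 detected by cytoblot immunostaining with HRP secondary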
[18] = biological target: NADPH oxidase 2 (Homo sapiens) (UniProt P04839); experiment: NOX2-dependent H2O2 signal modulators, primary screen, NOX inhibitor project, cell-based, HEK293-NOX2, PMA-stimulated, Amplex Red fluorescence (AID 1159); conditions: 45 min, higher = more signal, called active from +8 up or from −8 down; note: test concentration not given here
Chain of NADPH oxidase 2 (Homo sapiens) (P04839 whole entry, looked up): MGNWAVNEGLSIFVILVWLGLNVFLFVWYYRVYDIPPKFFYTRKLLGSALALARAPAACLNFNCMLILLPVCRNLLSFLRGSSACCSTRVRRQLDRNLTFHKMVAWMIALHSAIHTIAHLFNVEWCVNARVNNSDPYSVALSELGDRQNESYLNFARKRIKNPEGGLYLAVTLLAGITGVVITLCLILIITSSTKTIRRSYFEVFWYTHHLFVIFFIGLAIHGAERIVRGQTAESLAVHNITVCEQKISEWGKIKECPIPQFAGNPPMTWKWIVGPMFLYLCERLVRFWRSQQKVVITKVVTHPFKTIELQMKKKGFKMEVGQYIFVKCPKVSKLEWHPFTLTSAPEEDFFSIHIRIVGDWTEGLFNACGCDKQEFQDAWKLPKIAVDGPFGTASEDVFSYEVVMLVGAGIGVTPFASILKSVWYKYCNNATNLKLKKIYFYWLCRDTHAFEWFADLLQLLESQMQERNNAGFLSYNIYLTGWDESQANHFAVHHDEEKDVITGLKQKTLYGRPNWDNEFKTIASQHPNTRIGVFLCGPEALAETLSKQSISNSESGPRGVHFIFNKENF

[19] = biological target: NADPH oxidase 4 (Homo sapiens) (UniProt Q9NPH5); experiment: NOX4-dependent H2O2 signal modulators, primary screen, NOX inhibitor project, cell-based, HEK293-NOX4, tetracycline-induced, Amplex Red fluorescence (AID 1160); conditions: 45 min, higher = more signal, called active from +8 up or from −8 down
Chain of NADPH oxidase 4 (Homo sapiens) (Q9NPH5 whole entry, looked up): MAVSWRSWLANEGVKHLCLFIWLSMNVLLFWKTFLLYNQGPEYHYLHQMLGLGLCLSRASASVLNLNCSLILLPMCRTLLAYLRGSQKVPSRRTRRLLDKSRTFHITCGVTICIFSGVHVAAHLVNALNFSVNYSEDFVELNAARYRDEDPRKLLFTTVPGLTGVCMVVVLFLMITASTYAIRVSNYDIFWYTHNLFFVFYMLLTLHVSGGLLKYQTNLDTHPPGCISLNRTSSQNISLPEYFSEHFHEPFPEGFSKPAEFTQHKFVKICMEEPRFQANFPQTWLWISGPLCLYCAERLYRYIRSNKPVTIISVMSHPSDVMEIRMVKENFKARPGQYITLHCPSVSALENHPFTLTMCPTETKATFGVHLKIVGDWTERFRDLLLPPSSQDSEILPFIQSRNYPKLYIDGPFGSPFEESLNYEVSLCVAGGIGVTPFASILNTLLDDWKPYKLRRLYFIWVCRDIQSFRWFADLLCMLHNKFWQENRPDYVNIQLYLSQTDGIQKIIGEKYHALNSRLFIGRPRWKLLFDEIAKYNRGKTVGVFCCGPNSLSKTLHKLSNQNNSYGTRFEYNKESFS

[20] = biological target: NADPH oxidase 5 (Homo sapiens) (UniProt Q96PH1); experiment: NOX5-dependent H2O2 signal modulators, primary screen, NOX inhibitor project, cell-based, HEK293-NOX5, Amplex Red fluorescence (AID 1161); conditions: HEK293-NOX5, ionomycin, 45 min, higher = more signal
Chain of NADPH oxidase 5 (Homo sapiens) (Q96PH1 whole entry, looked up): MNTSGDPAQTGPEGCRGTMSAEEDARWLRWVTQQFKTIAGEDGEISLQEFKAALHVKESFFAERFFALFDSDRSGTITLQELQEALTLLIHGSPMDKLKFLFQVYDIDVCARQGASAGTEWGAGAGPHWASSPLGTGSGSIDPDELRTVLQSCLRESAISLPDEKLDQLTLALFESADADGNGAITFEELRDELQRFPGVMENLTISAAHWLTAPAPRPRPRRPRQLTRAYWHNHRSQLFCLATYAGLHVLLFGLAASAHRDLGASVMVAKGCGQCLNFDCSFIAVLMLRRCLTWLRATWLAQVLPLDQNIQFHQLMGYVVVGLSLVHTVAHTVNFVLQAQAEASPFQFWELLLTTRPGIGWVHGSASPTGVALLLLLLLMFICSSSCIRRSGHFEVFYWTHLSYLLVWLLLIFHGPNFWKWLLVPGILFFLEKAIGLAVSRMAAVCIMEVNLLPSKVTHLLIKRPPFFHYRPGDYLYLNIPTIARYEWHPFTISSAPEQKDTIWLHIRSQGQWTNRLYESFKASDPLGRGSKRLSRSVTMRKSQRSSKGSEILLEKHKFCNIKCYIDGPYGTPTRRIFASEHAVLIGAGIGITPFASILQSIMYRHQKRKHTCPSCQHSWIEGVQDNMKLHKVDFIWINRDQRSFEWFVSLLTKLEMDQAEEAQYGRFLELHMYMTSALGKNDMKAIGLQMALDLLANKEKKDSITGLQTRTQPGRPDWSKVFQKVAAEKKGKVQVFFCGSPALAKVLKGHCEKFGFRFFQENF

SMILES | composite z-score [1] | z-score [2] | z-score [3] | z-score [4] | z-score [5] | composite z-score [6] | composite z-score [7] | composite z-score (Torsin-1A (Homo sapiens) [8]) | composite z-score (Torsin-1A (Homo sapiens) [9]) | composite z-score [10] | z-score [11] | composite z-score [12] | z-score [13] | z-score [14] | z-score [15] | z-score [16] | z-score [17] | z-score [18] | z-score [19] | z-score [20]
COc1ccc([Si](C)(C)[C@@H]2[C@@H](CC(=O)N3CCC[C@H]3CO)O[C@]3(C(=O)N(c4ccccc4)c4ccccc43)[C@H]2C)cc1 | 0.155 | -4.58 (inactive) | 0.439 (inactive) | -0.0815 (inactive) | 0.334 (inactive) | 0.578 | 0.0047 | 0.491 | 0.466 | 1.53 | 2.66 (inactive) | -0.0718 | 0.616 (inactive) | -0.748 (inactive) | 1.1 (inactive) | -1.44 (inactive) | 0.499 | 2.54 (inactive) | 1.74 (inactive) | 2.4
NC(=O)NCC#Cc1ccc2c(c1)[C@]1(C(=O)N2)[C@H](C(N)=O)[C@H]2C(=O)O[C@H](c3ccccc3)[C@H](c3ccccc3)N2[C@@H]1c1ccc(O)cc1 | 0.0344 | -0.0803 (inactive) | -0.00225 (inactive) | 0.712 (inactive) | -0.0696 (inactive) | -0.104 | 1.34 | 0.2 | 1 | -0.41 | 0.0502 (inactive) | 1.73 | 0.271 (inactive) | 0.436 (inactive) | 0.471 (inactive) | 0.124 (inactive) | 0.226 | 0.122 (inactive) | -0.519 (inactive) | -0.479
[N-]=[N+]=Nc1ccccc1[C@H]1OC(c2ccc(OCCCO)cc2)=N[C@@]1(CCS(=O)(=O)c1ccccc1)C(N)=O | 0.79 | -1.26 (inactive) | -0.563 (inactive) | 0.96 (inactive) | -1.12 (inactive) | 0.751 | 0.668 | 0.875 | 0.356 | 0.176 | 0.613 (inactive) | 0.138 | 32 (active) | 28.1 (active) | 1.48 (inactive) | 2.16 (inactive) | -0.0187 | 0.178 (inactive) | 0.067 (inactive) | -0.909
O=C(OCc1ccccc1)C1=CCC2c3[nH]c4ccccc4c3C(=O)C1N2S(=O)(=O)c1ccccc1[N+](=O)[O-] (stereo not given) | 0.794 | -1.26 (inactive) | -0.00859 (inactive) | -0.0137 (inactive) | -0.451 (inactive) | 0.745 | 0.11 | 0.498 | 0.497 | 0.488 | -1.33 (inactive) | -0.192 | 7.08 (inactive) | 2.13 (inactive) | 0.105 (inactive) | 1.1 (inactive) | -0.605 | 0.663 (inactive) | -0.294 (inactive) | -1.97
C=CC[C@@]12N=C(c3ccc(OCCCO)cc3)O[C@@H]1c1ccccc1N(C)C2=O | 1.25 | -4.44 (inactive) | -0.0229 (inactive) | 0.297 (inactive) | -0.845 (inactive) | 0.248 | 0.268 | -0.0951 | 0.713 | 1.42 | 1.12 (inactive) | 0.349 | 33.2 (active) | 32.3 (active) | 2.02 (inactive) | 3.46 (inactive) | 0.368 | -2.99 (inactive) | -0.963 (inactive) | -1.85
Cc1ccc(S[C@]2(C(=O)NCCCN(C)C)CC(=O)N(Cc3ccccc3C(F)(F)F)[C@@H]2c2ccc(CO)cc2)cc1 | -0.197 | 0.312 (inactive) | 1.08 (inactive) | -0.295 (inactive) | 0.358 (inactive) | -0.0283 | -0.0791 | -0.544 | 0.801 | -0.548 | 0.674 (inactive) | 0.337 | 0.926 (inactive) | 0.479 (inactive) | 0.298 (inactive) | -0.0133 (inactive) | 0.104 | -6.22 (inactive) | 0.165 (inactive) | 0.526
C=C(CCCC)C(=O)CC[C@@H](OC(=O)c1ccccc1-c1ccccc1C(=O)O)c1ccc(OCCO)cc1 | 0.27 | 0.142 (inactive) | -0.385 (inactive) | -0.336 (inactive) | 1.8 (inactive) | -0.074 | -0.128 | 0.803 | 0.427 | 0.586 | -0.181 (inactive) | -0.23 | 17.2 (active) | 1.73 (inactive) | 1.15 (inactive) | 0.602 (inactive) | 0.276 | 2.45 (inactive) | 0.216 (inactive) | -0.936
